Data: the supplement of paper PMC10849652
Of roughly 7,900 targets only a part is listed; those with a hit were picked by preference. About 0.6% of all pairs of compound and target were hits. Unmarked numbers belong to inactive results.

Experiments:
Assay in all cases: log2 fold change, soluble protein after heating vs DMSO (PISA); higher = thermal stabilisation; K562 cells, 10 uM, 30 min; active = over 0.2 and 3.5 SD of the protein, either way, in both replicates (recomputed)
[1] = compound: CC1=C(SC2=C1C(=N[C@H](C3=NN=C(N32)C)CC(=O)N)C4=CC=C(C=C4)Cl)C
In short: (§1)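 K562 cells at 2×10^6 cells/mL were treated for 30 min with 10 μM compound, and aliquots were heated for 3 min over 48°C-58°C before pooling. Extraction used PBS with 0.5% NP-40 at 4°C, and soluble protein was the supernatant after 21,000xg for 90 min, measured by TMTpro 16plex LC-MS/MS with channel sums equalised. Thermal stability values, relative to control samples and from duplicates, are log2 fold changes.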

[2] = compound: CC1=C2C(=CC=C1)N=C(N(C2=O)C3=CC=CC=C3C)CN4C=NC5=C(N=CN=C54)N
In short: as §1

[3] = compound: c1ccc([C@@H]2C[C@H]2NC2CCNCC2)cc1
In short: as §1

[4] = compound: C1=CC=C(C=C1)[C@H](COC2=CC3=C(C=C2)NC(=O)N3)NC(=O)C4=CC=CN(C4=O)CC5=CC(=C(C=C5)F)F
In short: as §1

[5] = compound: Cc1sc2c(c1C)C(c1ccc(Cl)cc1)=N[C@@H](CC(=O)OC(C)(C)C)c1nnc(C)n1-2
In short: as §1

UniProt Q9BWF3, sequence (Q9BWF3 whole entry, looked up): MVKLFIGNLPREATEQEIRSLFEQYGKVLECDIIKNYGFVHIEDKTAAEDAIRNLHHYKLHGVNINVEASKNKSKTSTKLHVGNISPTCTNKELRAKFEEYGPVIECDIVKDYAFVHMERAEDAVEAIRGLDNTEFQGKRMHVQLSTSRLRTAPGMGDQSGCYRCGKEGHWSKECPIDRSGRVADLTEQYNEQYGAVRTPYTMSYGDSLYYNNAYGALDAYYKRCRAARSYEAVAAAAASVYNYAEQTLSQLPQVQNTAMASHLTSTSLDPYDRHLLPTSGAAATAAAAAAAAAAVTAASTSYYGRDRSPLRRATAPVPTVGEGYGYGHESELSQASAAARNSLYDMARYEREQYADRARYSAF
UniProt Q9BWJ5, sequence (Q9BWJ5 whole entry, looked up): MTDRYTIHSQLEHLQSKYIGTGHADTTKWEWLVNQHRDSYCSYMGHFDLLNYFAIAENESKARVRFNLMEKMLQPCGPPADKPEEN
UniProt Q7L099, sequence (Q7L099 whole entry, looked up): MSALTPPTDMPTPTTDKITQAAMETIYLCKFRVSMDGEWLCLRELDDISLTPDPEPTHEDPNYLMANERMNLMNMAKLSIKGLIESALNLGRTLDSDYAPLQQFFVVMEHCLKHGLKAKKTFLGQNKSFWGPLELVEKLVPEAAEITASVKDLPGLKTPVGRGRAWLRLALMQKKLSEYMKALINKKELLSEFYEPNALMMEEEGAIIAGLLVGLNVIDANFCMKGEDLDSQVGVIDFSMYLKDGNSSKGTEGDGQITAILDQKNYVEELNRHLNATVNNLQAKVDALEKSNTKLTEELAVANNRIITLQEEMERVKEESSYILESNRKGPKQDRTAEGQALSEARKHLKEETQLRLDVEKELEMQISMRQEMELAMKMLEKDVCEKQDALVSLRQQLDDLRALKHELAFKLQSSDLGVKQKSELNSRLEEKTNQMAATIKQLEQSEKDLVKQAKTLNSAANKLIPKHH
UniProt P60602, sequence (P60602 whole entry, looked up): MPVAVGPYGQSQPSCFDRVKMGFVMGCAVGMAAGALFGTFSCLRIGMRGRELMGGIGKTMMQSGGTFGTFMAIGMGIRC
UniProt A6NEQ0, sequence (A6NEQ0 whole entry, looked up): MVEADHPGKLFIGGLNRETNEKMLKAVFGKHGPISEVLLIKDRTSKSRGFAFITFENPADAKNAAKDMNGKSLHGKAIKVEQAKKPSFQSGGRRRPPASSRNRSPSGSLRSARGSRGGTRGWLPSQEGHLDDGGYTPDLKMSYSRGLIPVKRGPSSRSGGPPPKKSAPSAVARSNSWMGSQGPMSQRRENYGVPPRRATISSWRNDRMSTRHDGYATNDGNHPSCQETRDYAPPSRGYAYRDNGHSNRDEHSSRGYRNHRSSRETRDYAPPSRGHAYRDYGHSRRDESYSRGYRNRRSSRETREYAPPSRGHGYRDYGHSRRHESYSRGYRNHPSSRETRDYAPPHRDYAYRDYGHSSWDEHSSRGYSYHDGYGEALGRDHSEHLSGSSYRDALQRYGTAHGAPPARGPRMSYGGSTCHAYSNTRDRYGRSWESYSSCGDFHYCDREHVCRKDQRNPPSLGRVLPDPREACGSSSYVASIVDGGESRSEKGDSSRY
UniProt Q02383, sequence (Q02383 whole entry, looked up): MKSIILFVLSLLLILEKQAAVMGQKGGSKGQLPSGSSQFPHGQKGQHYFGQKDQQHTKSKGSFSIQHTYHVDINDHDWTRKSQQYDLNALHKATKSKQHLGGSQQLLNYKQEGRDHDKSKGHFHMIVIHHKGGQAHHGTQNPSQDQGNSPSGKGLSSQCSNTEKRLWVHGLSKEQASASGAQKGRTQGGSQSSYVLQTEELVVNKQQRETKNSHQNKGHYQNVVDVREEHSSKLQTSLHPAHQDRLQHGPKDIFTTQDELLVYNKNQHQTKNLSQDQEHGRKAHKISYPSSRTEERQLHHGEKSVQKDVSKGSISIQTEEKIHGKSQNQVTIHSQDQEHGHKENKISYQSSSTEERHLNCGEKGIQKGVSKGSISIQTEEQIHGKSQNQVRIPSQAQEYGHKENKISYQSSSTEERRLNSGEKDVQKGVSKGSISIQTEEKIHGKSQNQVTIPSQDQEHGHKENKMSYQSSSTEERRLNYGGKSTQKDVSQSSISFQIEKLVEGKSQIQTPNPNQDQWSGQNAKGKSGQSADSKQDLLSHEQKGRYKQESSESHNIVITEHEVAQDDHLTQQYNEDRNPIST
UniProt Q96IZ7, sequence (Q96IZ7 whole entry, looked up): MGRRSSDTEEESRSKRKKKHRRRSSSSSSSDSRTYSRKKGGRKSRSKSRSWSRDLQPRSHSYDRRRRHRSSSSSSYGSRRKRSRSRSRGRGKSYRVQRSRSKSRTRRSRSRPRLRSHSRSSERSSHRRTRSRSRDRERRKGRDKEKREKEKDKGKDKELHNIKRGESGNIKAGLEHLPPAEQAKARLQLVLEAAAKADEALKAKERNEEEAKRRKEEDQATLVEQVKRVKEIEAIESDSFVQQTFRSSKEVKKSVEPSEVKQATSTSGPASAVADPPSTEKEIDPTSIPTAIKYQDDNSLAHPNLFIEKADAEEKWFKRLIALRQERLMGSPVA
UniProt O14796, sequence (O14796 whole entry, looked up): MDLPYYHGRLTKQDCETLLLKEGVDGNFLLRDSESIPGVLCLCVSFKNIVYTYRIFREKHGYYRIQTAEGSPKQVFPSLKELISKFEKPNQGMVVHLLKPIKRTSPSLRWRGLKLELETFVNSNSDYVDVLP
UniProt Q9UKL0, sequence (Q9UKL0 whole entry, looked up): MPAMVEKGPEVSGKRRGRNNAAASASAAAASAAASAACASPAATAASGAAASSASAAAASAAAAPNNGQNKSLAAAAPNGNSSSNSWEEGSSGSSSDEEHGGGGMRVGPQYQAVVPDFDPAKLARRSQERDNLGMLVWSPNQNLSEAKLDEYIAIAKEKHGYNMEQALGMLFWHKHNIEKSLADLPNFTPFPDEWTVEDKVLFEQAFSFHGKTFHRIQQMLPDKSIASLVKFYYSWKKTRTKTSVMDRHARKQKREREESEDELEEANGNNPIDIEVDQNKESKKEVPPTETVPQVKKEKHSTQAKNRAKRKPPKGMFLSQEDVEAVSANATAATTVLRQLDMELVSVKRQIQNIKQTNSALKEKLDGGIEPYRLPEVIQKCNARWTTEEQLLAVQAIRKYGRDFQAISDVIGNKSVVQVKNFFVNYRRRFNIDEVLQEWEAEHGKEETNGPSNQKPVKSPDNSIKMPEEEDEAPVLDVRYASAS
UniProt P05543, sequence (P05543 whole entry, looked up): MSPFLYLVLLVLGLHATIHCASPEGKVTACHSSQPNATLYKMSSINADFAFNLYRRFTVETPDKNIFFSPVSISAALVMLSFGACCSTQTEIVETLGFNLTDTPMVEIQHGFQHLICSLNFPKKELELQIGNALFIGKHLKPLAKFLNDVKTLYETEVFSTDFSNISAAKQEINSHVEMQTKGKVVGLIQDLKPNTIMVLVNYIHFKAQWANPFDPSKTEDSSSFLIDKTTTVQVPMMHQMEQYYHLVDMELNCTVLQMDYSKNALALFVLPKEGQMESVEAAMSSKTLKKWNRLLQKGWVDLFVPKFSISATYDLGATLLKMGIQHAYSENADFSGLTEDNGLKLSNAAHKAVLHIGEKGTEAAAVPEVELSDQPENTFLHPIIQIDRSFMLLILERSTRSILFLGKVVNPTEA
UniProt P78332, sequence (P78332 whole entry, looked up): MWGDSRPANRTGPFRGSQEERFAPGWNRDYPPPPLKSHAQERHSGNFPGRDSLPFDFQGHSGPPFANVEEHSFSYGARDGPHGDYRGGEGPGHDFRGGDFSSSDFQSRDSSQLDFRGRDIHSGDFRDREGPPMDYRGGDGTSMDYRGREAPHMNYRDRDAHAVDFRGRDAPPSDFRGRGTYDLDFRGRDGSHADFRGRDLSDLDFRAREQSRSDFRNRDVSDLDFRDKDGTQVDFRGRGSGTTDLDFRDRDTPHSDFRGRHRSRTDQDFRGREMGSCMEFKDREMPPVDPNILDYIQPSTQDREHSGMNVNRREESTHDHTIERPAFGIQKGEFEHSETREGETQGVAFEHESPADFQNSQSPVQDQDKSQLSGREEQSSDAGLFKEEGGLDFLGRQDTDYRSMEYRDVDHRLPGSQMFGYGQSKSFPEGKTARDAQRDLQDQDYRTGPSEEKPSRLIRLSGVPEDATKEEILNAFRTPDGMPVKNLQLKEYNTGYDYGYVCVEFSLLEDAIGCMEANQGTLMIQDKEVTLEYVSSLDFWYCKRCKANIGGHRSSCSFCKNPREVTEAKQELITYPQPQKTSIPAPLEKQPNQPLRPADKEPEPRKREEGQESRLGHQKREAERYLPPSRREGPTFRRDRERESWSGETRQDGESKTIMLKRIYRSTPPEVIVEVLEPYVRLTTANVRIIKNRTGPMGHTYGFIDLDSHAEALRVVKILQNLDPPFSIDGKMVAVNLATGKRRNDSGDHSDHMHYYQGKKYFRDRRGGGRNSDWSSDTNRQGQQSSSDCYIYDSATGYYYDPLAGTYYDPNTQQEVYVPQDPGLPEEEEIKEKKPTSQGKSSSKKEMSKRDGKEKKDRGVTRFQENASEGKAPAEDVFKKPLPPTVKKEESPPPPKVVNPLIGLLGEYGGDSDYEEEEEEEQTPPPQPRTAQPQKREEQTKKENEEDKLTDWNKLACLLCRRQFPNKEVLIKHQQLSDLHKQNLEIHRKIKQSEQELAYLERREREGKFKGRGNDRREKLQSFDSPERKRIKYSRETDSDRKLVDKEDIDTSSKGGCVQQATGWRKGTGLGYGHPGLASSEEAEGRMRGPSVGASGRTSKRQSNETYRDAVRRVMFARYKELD
UniProt Q5RL73, sequence (Q5RL73 whole entry, looked up): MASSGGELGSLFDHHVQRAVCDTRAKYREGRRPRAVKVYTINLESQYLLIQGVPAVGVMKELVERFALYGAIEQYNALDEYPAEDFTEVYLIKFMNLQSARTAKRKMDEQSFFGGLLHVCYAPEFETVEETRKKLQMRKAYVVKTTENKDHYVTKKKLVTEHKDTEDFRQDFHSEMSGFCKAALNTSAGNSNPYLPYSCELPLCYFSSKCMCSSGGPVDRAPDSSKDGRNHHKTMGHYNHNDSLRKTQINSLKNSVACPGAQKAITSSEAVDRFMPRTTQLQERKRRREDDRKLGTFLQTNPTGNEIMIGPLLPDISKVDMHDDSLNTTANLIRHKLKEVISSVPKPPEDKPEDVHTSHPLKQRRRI

Target	log2 fold change [1]	log2 fold change [2]	log2 fold change [3]	log2 fold change [4]	log2 fold change [5]
SAP30 (UniProt O75446)	-0.006	-0.002	-0.032		
RNF220 (UniProt Q5VTB9)	0.072	0.14	0.038	0.004	-0.045
SF3B5 (UniProt Q9BWJ5)		-0.032		0.056	0.007
RPS5 (UniProt P46782)	-0.144	-0.214	0.001	0.049	0.082
RPS19 (UniProt M0R2L9)					0.183
RUFY3 isoform 3 (UniProt Q7L099)	-0.004	0.061	0.029		0.016
RBMY1E (UniProt A6NEQ0)	-0.02		0.145	0.063	0.001
RPS3A (UniProt D6R9B6)					0.248
RBM6 (UniProt P78332)	-0.075		0.076		0.012
SAMD4B (UniProt Q5PRF9)	-0.027		0.058	0.107	0.039
SART3, A0A499FI31	0.015	0.056	-0.006	-0.008	-0.08
RNF26 (UniProt Q9BY78)		-0.104		0.005	
RNASET2 (UniProt O00584)	-0.038	0.063	0.012	0.037	-0.013
RUNX1 isoform 8 (UniProt Q01196)		0.025		-0.042	
SLC1A3 (UniProt P43003)	0.003	-0.016	0.039	-0.031	0.17
SIK3 (UniProt H0Y4E8)	0.034	0.025	0.028		0.118
RICTOR isoform 3 (UniProt Q6R327)					0.043
RCOR1 (UniProt Q9UKL0)	0.021	0.114	0.856 (active)	-0.113	0.006

Target	log2 fold change [1]	log2 fold change [2]	log2 fold change [3]	log2 fold change [4]	log2 fold change [5]
SERPINA7 (UniProt P05543)	-0.001	0.1	0.128	-0.014	0.12
RPS18 (UniProt P62269)	-0.125	-0.04	0.004	0.088	0.099
SH2D1B (UniProt O14796)	0.205	-0.047	0.033		0.003
SCPEP1 (UniProt Q9HB40)	-0.006	-0.001	-0.007	0.006	0.007
RPS3 (UniProt E9PJN9)					0.141
RTF2 (UniProt Q9BY42)	-0.009	0.068	0.045	0.054	-0.038
ROMO1 (UniProt P60602)	-0.061		0.082	0.045	0.172
RSRC1 (UniProt Q96IZ7)	-0.019	0.079	-0.03	-0.002	-0.019
S100A10 (UniProt P60903)	0.061		-0.01	0.651	-0.127
SEMG2 (UniProt Q02383)	0.063		-0.066	0.038	-0.047
SERINC1 (UniProt Q9NRX5)		0.027		0.021	-0.08
RMDN2 isoform 2 (UniProt Q96LZ7)		0.164			
SDCBP isoform 2 (UniProt O00560)				-0.08	0.169
RBM48 isoform 2 (UniProt Q5RL73)	0.058		0.113	0.008	-0.36
RIOK2 (UniProt Q9BVS4)	-0.038	-0.119	-0.009	0.034	0.116
RBM4 (UniProt Q9BWF3)	-0.074	-0.011	0.073	-0.029	0.009
RRAGC (UniProt Q9HB90)	0.104	0.095	0.009	0.009	-0.041
SDHAF4 (UniProt Q5VUM1)	0.16		0.073	0.053	-0.025
